From PubChem
PAFAH1B2 FP inh = PAFAH1B2 enzyme inhibitors, primary screen, biochemical, fluorescence polarization, human. inhibition, % at 3.39 µM. Platelet-activating factor acetylhydrolase IB subunit alpha2 (Homo sapiens), P68402. recombinant PAFAH1B2, FP-rhodamine activity probe. AID 492953, 2010. hit rate 1.2% among 340,000;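 active means inhibition above the mean of all tested compounds plus 3 SD, cut at about 24% in these data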;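 further: 0% = enzyme with DMSO and 100% = wells lacking PAFAH1B2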
eLon inh = inhibitors of E. coli Lon protease, primary screen, biochemical, fluorescence polarization | inhibition, % at 7.94 µM | AID 602123, 2011 | purified E. coli Lon protease | P0A9M0 | hit rate 0.42% among 360,000; in the data active means inhibition above about 13%, passing the limit was not always enough;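 further: 0% = enzyme with probe and DMSO and 100% = no enzyme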
pPAFAH inh = pPAFAH enzyme inhibitors, primary screen, biochemical, fluorescence polarization, human | hit rate 1.5% among 330,000 | Platelet-activating factor acetylhydrolase (Homo sapiens), Q13093 | recombinant pPAFAH, FP-rhodamine probe fluorescence polarization | AID 463082, 2010 | inhibition, % at 3.39 µM;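 active means inhibition above the mean inhibition across the screen plus 3 SD, cut at about 25% in these data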;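 further: inhibitors block binding of the rhodamine activity-based probe so polarization drops; 0% = enzyme with DMSO and 100% = wells lacking pPAFAH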
Target sequence (Q13093 whole entry, looked up): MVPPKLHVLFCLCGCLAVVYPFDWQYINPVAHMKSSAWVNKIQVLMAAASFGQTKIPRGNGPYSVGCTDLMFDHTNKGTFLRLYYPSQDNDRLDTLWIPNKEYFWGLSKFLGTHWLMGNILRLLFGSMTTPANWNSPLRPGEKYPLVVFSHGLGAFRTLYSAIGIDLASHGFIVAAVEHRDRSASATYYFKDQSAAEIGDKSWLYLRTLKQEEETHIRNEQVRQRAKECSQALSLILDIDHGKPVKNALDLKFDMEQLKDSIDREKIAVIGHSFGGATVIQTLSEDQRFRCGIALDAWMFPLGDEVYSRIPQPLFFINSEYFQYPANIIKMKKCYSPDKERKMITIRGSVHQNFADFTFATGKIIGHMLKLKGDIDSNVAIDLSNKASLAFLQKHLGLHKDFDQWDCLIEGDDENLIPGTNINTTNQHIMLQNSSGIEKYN
PAFAH2 FP inh = PAFAH2 enzyme inhibitors, primary screen, biochemical, fluorescence polarization, human | Platelet-activating factor acetylhydrolase 2, cytoplasmic (Homo sapiens), Q99487 | recombinant PAFAH2, FP-rhodamine activity probe | inhibition, % at 3.39 µM | hit rate 0.99% among 340,000 | AID 492956, 2010;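 active means inhibition above the mean over all tested compounds plus 3 SD, cut at about 30% in these data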;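 further: inhibitors block probe labeling of enzyme so polarization drops; 0% = enzyme with DMSO and 100% = wells lacking PAFAH2 protein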
Rin1-Abl PPI inh = inhibitors of Rin1-Abl protein binding, primary screen, biochemical, TR-FRET | hit rate 0.4% among 360,000 | Tyrosine-protein kinase ABL1 (Homo sapiens) + Ras and Rab interactor 1 (Homo sapiens), … | inhibition, % at 7.35 µM; in the data active means inhibition above about 5%, passing the limit was not always enough
PAFAH1B3 FP inh = PAFAH1B3 enzyme inhibitors, primary screen, biochemical, fluorescence polarization, human. hit rate 0.28% among 340,000. Platelet-activating factor acetylhydrolase IB subunit alpha1 (Homo sapiens), Q15102. recombinant PAFAH1B3, FP-rhodamine probe. inhibition, % at 3.39 µM;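 active means inhibition above the screen-wide average of all tested compounds plus 3 SD, cut at about 25% in these data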;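 further: 0% = enzyme with DMSO only and 100% = wells lacking PAFAH1B3 protein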
Target sequence (Q15102 whole entry, looked up): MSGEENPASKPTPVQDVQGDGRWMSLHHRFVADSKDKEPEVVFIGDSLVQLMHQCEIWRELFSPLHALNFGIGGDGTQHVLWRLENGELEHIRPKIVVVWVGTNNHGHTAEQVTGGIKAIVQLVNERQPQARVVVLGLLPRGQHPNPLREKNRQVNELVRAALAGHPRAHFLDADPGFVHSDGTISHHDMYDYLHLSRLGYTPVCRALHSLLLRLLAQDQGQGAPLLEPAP
* hit, by the source's call; nt = no result shown. Shown are actives, neighbours in structure and some others; about 3.1% of the full set was active somewhere.

SMILES | PAFAH1B2 FP inh | eLon inh | pPAFAH inh | PAFAH2 FP inh | Rin1-Abl PPI inh | PAFAH1B3 FP inh
CCN(CC)S(=O)(=O)c1ccc(OCC(=O)NC(=O)c2ccccc2OC)c([N+](=O)[O-])c1 | 5 | 6 | 7 | 2 | -1 | 2
COc1cc(/C=C/C(=O)OCC(=O)Nc2ccc(S(N)(=O)=O)cc2)ccc1O | -1 | -4 | 4 | -3 | -4 | 3
Cc1onc(-c2ccccc2)c1-c1ccnn1C(=O)NC(C)C | -8 | 6 | 8 | -6 | -2 | 4
O=C1NN(c2ccccc2)C(=O)/C1=C/c1ccc(Sc2ccc(Cl)cc2)o1 | 29* | -8 | 23 | 13 | -5 | 5
COc1ccc(S(=O)(=O)N2CCN=C2SCc2cccc(F)c2)cc1 | 3 | 7 | 4 | 6 | 3 | 16
N=c1c[n+](-c2ccc(Cl)cc2)[n-]o1 | 31* | 1 | 9 | 9 | -1 | -1
CC(C)N(C(=O)CSc1nc2ccccc2n1-c1ccccc1)C(C)C | 5 | 7 | 32* | -5 | 2 | -3
Cc1ccc(-c2cc(-c3ccc(Cl)cc3)c(C#N)c(N)n2)o1 | 8 | -11 | 25* | -2 | -1 | 1
CSc1ccccc1CNC(=O)C1(C)CCCN1CC(C)C (stereo unspecified) | nt | 0 | nt | nt | -2 | nt
C=CCn1c(COc2ccc(OC)cc2)nnc1SC(C)C(=O)NC1CC1 (stereo unspecified) | 1 | -1 | 2 | 0 | 1 | 4
CC(=O)Nc1cccc(C(=O)OCC(=O)NC(=O)NC2CCCC2)c1 | nt | 2 | nt | nt | 0 | nt
O=C(NNS(=O)(=O)c1ccc(Cl)cc1)c1ccc(S(=O)(=O)N2CCCCC2)cc1 | 11 | -3 | 0 | -7 | 3 | 0
COc1ccc(C(=O)c2ccc([N+](=O)[O-])cc2)cc1S(=O)(=O)N1CCC(C(=O)O)CC1 | 0 | -2 | 7 | -3 | -3 | 9
Cc1ccc(S(=O)(=O)NNC(=S)Nc2c(Cl)cccc2Cl)cc1 | 7 | -2 | -2 | -8 | 3 | 5
CC1CCCN(C(=O)CSc2nnc(-c3ccc(O)cc3)o2)C1 (stereo unspecified) | 2 | 6 | 5 | 6 | -2 | 2
CCOc1ccc(Br)cc1C1=NN(C(C)=O)C(c2ccc([N+](=O)[O-])s2)O1 (stereo unspecified) | 10 | -5 | nt | 39* | 2 | 17
O=C(NCCCNc1ccc(C(F)(F)F)cc1[N+](=O)[O-])c1ccc(Cl)cc1 | 29* | -18 | 10 | -2 | 0 | 6
C=CCNC(=S)NNc1nc2sc3c(c2c(=O)[nH]1)CC(C)(C)OC3 | 3 | -3 | -4 | -3 | 2 | 0
Cc1onc(-c2ccccc2)c1C(=O)NC(=S)Nc1sc2c(c1C#N)CCCC2 | 9 | -4 | 1 | 10 | 1 | 2
O=C1C=C(Nc2cccc3cccnc23)c2ccccc2C1=O | 4 | 8 | 34* | 30 | -1 | 15
Nc1nn(S(=O)(=O)c2ccccc2)cc1-c1ccc([N+](=O)[O-])cc1 | 32* | -2 | 5 | -1 | 2 | 0
Cn1cccc1CC(=O)N/N=C\c1c2ccccc2cc2ccccc12 | 5 | 1 | 27* | 17 | 4 | 1
Cc1csc(Nc2cccc3ccccc23)n1 | -4 | -4 | 6 | -9 | 2 | -9
CN(C(=O)c1ccccc1C(=O)OCC(=O)c1ccccc1)c1ccccc1 | 7 | 12 | 1 | 0 | 2 | 5
COC1=C(Br)C(=O)c2ncccc2C1=O | 17 | -12 | nt | 48* | 0 | 58*
SMILES | PAFAH1B2 FP inh | eLon inh | pPAFAH inh | PAFAH2 FP inh | Rin1-Abl PPI inh | PAFAH1B3 FP inh
Cc1cc(C)cc(N(CC(=O)NCCSCc2ccccc2)S(C)(=O)=O)c1 | 6 | -2 | 31* | 8 | 1 | -2
CCOC(=O)N1CCC(Nc2ccc(N3C(=O)C4CCCCC4C3=O)cc2[N+](=O)[O-])CC1 (stereo unspecified) | 5 | -1 | 7 | -4 | -3 | 3
CC(=O)Oc1ccccc1Cn1c(C)c(C(=O)NCc2cccc(Cl)c2)sc1=O | nt | -5 | nt | nt | 0 | nt
Cc1nc2cc3ccccc3cc2c(=O)[nH]1 | 0 | 1 | 27* | 0 | -4 | 7
COc1ccc(S(=O)(=O)Nc2ccc3c(c2)C(=O)N([C@H](C)CO)C[C@H](C)[C@@H](CN(C)S(=O)(=O)c2ccc(F)cc2)O3)cc1 | 29* | 7 | 6 | 1 | 1 | 2
COCCCn1c(C)cc(C(=O)CN2c3cccc4cccc(c34)S2(=O)=O)c1C | 2 | -2 | 2 | 8 | -1 | 1
CCOc1cc(C=O)ccc1OCCSc1ccc(C)cc1 | 30* | -15 | 16 | -4 | 0 | 4
Cc1cc(C)n(-c2ccc(-n3ccnc3)nn2)n1 | 2 | -5 | 3 | -8 | -1 | 16
O=C(/C=C/c1ccc(S(=O)(=O)N2CCOCC2)cc1)N1CCCCC1 | 4 | -9 | nt | 0 | 5 | 8
COc1ccc(Cc2nnc(SCC(=O)N(C)CC(=O)Nc3ccc(C)cc3)o2)cc1 | 5 | -3 | 4 | 0 | 0 | 4
COc1ccccc1CNC(=O)CN1c2cccc3cccc(c23)S1(=O)=O | 3 | -8 | 31* | 8 | 0 | 8
CCOC(=O)c1sc(Nc2nc3c(OC)cccc3s2)nc1C | 0 | -4 | 30* | 8 | -1 | 8
O=C(Nc1cc(S(=O)(=O)Nc2ccc(Cl)cc2)ccc1O)c1ccc(S(=O)(=O)N2CCCCCC2)cc1 | -6 | -1 | 30* | -11 | -1 | -5
Cc1nc(SCCc2ccccc2)[nH]c(=O)c1C | 6 | -6 | 27* | 2 | 0 | 7
Cc1ccc(S(=O)(=O)N/N=C/c2cc(Br)c(C)o2)cc1 | 6 | 17* | 1 | 3 | 0 | 11
CSc1cccc(NC(=O)CSc2ccc(Cl)cc2)c1 | 16 | -2 | 5 | 10 | 0 | 10
CCCn1c(SCC(=O)N(C2CCCCC2)C2CCS(=O)(=O)C2)n[nH]c1=O (stereo unspecified) | 9 | -4 | 3 | -2 | 1 | 6
Cc1ccc(SC/C(O)=C(\C#N)c2nc3ccccc3s2)cc1 | 29* | -5 | 24 | 24 | -1 | 5
Nc1nc(Sc2ccc([N+](=O)[O-])c3nonc23)c2[nH]cnc2n1 | 12 | -48 | nt | 30* | 4 | 38*
CC1(OC(=O)c2ccc(Cl)nc2)C(=O)C=C2C=C3CCCN3C=C2C1=O (stereo unspecified) | 11 | 9 | 15 | 12 | 5 | 14
Cc1ccnc(Nc2cccnc2)n1 | nt | -4 | nt | nt | -1 | nt
O=C(Nc1ccc(S(=O)(=O)N2CCOCC2)cc1)c1ccco1 | 2 | -6 | 2 | 5 | -2 | 13
